Our source for the composite z-score and z-score values is PubChem BioAssay.

Activity calls are given as the source filed them. Unless noted, the rule behind the calls is not given here.

The test system of assay [1] is Wnt5a (protein binding on small-molecule microarray). As to the kind of experiment: Wnt5a binders on small-molecule microarray, primary screen, biophysical, 635/667 nm fluorescence (AID 1142).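 Note: fluorescence read at 667 nm with signal to noise per printed feature.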 As to conditions: 635 nm fluorescence, higher = more signal.
A short description of assay [2]: cell viability in Huh7 cells, primary screen, cytotoxicity control for HCV replication inhibitor project, CellTiter-Glo luminescence, basal, 48 h (AID 1143).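 Note: Huh7 hepatoma cells carrying a hepatitis C replication reporter with no stimulus; test concentration not given here.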 The conditions noted are these: Huh7 HCV replicon, higher = more signal, called active from +8 up or from −8 down.
Assay [3] is described as follows: P. aeruginosa biofilm formation inhibitors, primary screen, PAO1 strain, BacTiter-Glo luminescence, LB-PBS (AID 1144). As to conditions: 12 h, higher = more signal.
A short description of assay [4]: CREB reporter modulators without forskolin, primary screen, cell-based, PC12, CRE-LacZ reporter, unstimulated (AID 1145). The conditions noted are these: no forskolin, luminescence, 4.5 h, higher = more signal, called active from +8 up or from −8 down.
Assay [5] is described as follows: CREB reporter modulators under forskolin, primary screen, cell-based, PC12, CRE-LacZ reporter, forskolin-stimulated (AID 1146).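 Note: PC12 cells with 6xCRE LacZ reporter stimulated by forskolin 10 µM; beta-galactosidase reporter signal reflecting CREB driven transcription.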 The conditions noted are these: luminescence, 4.5 h, higher = more signal, called active from +8 up or from −8 down.
Assay [6] addresses Streptavidin (Streptomyces avidinii) (UniProt P22629). As to the kind of experiment: streptavidin binders on small-molecule microarray, primary screen, artefact control for SMM compound annotation, biophysical, 635/667 nm fluorescence (AID 1147).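 Note: signal reflects streptavidin binding to arrayed compounds as a control protein.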 The conditions noted are these: streptavidin binding, higher = more signal.
Assay [7] can be described thus: small-molecule binders of probe aInhba, primary screen, biochemical, small-molecule microarray, 635/667 nm fluorescence (AID 1148).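 Note: score merges 667nm spot fluorescence with signal-to-noise for antibody binding to printed compounds.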 As to conditions: higher = more signal.
In assay [8] the target is Torsin-1A (Homo sapiens) (UniProt O14656). As to the kind of experiment: torsin A binders from cell lysate, primary screen, small-molecule microarray, wild-type, 635/667 nm (AID 1149). The conditions noted are these: COS7 hTOR1A-WT lysate, 635 nm fluorescence, higher = more signal.
For assay [9] the target is unchanged. As to the kind of experiment: small-molecule binders of mutant TOR1A in lysate, primary screen, cell lysate, small-molecule microarray, COS7 lysate, 635/667 nm fluorescence (AID 1150).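 Note: score pools 667 nm emission and signal to noise measuring lysate protein binding.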 As to conditions: COS7 hTOR1A mutant lysate, 635 nm fluorescence, higher = more signal.
The subject of assay [10] is Sonic hedgehog protein (Shh). As to the kind of experiment: small-molecule binders of Shh protein, primary screen, biochemical, small-molecule microarray, 635/667 nm fluorescence (AID 1151).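 Note: Shh protein binding to compounds spotted on small-molecule microarray slides; score combines spot fluorescence intensity with signal-to-noise across triplicate slides.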 As to conditions: small-molecule microarray binding, 635 nm fluorescence; higher = more signal.
The nature of assay [11]: E. coli DRC41 culture turbidity changes, primary screen, E. coli filamentation inducer project, strain DRC41, OD650, 48 h (AID 1152).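 Note: E. coli MC1000 strain DRC41 lacking acrAB efflux pump and sulA.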 As to conditions: E. coli DRC41 (acrAB sulA), higher = more signal, called active from +8 up or from −8 down.
A short description of assay [12]: small-molecule binders of probe aLefty1, primary screen, biochemical, small-molecule microarray, 635/667 nm fluorescence (AID 1153).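 Note: score merges spot fluorescence with signal-to-noise ratio from the scanned slide images.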 The conditions noted are these: higher = more signal.
The nature of assay [13]: PSAC antagonists in infected red cells, primary screen, cell-based, P. falciparum Indochina, OD700, 1 h (AID 1154). As to conditions: P. falciparum Indochina infected RBC osmotic lysis, higher = more signal, called active from +8 up or from −8 down.
The nature of assay [14]: PSAC antagonists in infected red cells, primary screen, cell-based, P. falciparum Indochina, OD700, 2 h (AID 1155).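 Note: lysis reports solute entry through the parasite surface anion channel PSAC; channel blockers reduce lysis of infected cells.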 As to conditions: P. falciparum Indochina infected erythrocytes, osmotic lysis OD700; higher = more signal, called active from +8 up or from −8 down.
Assay [15] in a line: osmotic lysis modulators in infected erythrocytes, primary screen, PSAC antagonist project, cell-based, P. falciparum Indochina, OD700, 3 h (AID 1156). As to conditions: higher = more signal, called active from +8 up or from −8 down.
Assay [16] can be described thus: PSAC antagonists in infected red cells, primary screen, cell-based, P. falciparum Indochina, OD700, 18 h (AID 1157). As to conditions: P. falciparum Indochina infected erythrocytes, osmotic lysis OD700, 18 h; higher = more signal, called active from +8 up or from −8 down.
A short description of assay [17]: modulators of S6 phosphorylation in cells, primary screen, cell-based, A549, cytoblot, luminescence, serum-stimulated (AID 1158).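 Note: serum-stimulated A549 lung adenocarcinoma cells; signal is phosphorylated S6 detected by cytoblot immunostaining with HRP secondary.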 The conditions noted are these: A549 phospho-S6 cytoblot, 5 h, higher = more signal.
For assay [18], the target named is NADPH oxidase 2 (Homo sapiens) (UniProt P04839). Description: NOX2-dependent H2O2 signal modulators, primary screen, NOX inhibitor project, cell-based, HEK293-NOX2, PMA-stimulated, Amplex Red fluorescence (AID 1159). Note: test concentration not given here. As to conditions: 45 min, higher = more signal, called active from +8 up or from −8 down.
The target of assay [19] is NADPH oxidase 4 (Homo sapiens) (UniProt Q9NPH5). Description: NOX4-dependent H2O2 signal modulators, primary screen, NOX inhibitor project, cell-based, HEK293-NOX4, tetracycline-induced, Amplex Red fluorescence (AID 1160). The conditions noted are these: 45 min, higher = more signal, called active from +8 up or from −8 down.
The target in assay [20] is NADPH oxidase 5 (Homo sapiens) (UniProt Q96PH1). As to the kind of experiment: NOX5-dependent H2O2 signal modulators, primary screen, NOX inhibitor project, cell-based, HEK293-NOX5, Amplex Red fluorescence (AID 1161). The conditions noted are these: HEK293-NOX5, ionomycin, 45 min, higher = more signal.
NADPH oxidase 5 (Homo sapiens), sequence (Q96PH1 whole entry, looked up): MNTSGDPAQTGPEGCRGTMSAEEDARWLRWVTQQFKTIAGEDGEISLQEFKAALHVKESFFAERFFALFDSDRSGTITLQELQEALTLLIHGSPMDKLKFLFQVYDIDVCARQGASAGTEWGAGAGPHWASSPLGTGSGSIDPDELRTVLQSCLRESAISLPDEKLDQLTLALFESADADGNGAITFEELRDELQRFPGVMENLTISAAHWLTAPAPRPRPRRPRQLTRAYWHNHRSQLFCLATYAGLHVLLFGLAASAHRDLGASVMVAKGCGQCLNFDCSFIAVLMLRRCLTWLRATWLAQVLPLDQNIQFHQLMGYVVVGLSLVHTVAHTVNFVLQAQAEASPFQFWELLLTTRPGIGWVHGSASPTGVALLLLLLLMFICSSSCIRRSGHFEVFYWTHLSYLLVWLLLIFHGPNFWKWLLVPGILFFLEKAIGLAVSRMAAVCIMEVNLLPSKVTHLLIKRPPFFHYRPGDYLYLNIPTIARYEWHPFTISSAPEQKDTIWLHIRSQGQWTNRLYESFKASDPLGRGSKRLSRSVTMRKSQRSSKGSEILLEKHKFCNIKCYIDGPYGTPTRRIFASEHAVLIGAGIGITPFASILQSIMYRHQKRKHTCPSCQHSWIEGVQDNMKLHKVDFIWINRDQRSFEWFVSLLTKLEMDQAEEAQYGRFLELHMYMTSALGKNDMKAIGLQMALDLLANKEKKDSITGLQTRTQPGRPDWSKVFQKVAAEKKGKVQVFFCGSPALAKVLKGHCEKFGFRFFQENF

NADPH oxidase 2 (Homo sapiens), sequence (P04839 whole entry, looked up): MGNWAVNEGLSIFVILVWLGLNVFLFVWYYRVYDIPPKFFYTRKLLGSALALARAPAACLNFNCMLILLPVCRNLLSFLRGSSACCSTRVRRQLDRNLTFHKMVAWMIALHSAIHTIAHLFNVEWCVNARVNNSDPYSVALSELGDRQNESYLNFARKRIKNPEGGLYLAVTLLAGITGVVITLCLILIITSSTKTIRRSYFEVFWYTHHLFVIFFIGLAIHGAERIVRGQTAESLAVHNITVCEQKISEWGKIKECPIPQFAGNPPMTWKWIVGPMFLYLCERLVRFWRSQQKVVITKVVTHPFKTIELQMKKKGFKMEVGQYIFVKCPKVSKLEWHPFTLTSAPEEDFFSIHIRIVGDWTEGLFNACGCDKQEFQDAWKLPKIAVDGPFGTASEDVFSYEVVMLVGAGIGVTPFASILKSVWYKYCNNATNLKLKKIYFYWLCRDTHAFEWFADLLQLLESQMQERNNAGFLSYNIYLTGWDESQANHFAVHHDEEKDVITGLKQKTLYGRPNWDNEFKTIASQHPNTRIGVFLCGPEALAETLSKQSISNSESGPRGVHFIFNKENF
Torsin-1A (Homo sapiens), sequence (O14656 whole entry, looked up): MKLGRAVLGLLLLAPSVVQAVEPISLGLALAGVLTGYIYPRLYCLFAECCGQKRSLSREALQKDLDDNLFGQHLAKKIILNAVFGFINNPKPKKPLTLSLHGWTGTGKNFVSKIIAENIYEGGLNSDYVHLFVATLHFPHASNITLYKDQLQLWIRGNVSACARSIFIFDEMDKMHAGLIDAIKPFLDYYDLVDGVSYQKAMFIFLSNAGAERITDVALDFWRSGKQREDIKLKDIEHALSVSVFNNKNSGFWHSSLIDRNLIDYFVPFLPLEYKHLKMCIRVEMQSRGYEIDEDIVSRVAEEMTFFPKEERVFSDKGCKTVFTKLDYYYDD
NADPH oxidase 4 (Homo sapiens), sequence (Q9NPH5 whole entry, looked up): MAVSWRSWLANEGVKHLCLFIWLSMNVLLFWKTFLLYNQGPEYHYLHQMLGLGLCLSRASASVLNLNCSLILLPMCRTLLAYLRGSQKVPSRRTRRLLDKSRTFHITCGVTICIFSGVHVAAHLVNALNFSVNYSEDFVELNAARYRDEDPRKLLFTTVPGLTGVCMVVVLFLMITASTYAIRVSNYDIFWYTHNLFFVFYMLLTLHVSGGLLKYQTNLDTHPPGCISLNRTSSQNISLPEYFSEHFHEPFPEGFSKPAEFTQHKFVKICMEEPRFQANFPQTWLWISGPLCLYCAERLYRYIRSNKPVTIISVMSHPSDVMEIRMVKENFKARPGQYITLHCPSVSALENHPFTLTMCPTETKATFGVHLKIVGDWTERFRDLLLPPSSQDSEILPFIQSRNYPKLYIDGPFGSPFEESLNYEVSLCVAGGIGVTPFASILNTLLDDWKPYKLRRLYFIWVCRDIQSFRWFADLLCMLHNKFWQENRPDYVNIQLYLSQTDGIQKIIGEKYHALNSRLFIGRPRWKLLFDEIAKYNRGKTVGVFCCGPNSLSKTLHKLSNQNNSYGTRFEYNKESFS
Streptavidin (Streptomyces avidinii), sequence (P22629 whole entry, looked up): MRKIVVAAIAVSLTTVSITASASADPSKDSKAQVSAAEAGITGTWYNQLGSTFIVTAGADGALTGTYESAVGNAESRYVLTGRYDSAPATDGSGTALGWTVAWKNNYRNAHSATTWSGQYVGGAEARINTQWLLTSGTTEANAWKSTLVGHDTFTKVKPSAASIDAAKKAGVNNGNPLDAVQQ

With `CC(C)(C)OC(=O)CC[C@@]1(C(=O)N2CCOCC2)N=C(c2ccc(OCCCO)cc2)O[C@@H]1c1ccccc1CN=[N+]=[N-]`, the composite z-score was 1.14 in assay [1]; 1.05 in [6]; 0.529 in assay [7]; 0.401 with Torsin-1A (Homo sapiens) [8]; 2.23 with Torsin-1A (Homo sapiens) [9]; -0.33 in assay [10]. In assay [12], this compound came in with a composite z-score of 0.85. Further, the z-score in assay [2] was -0.435 (inactive); in assay [3], -0.202 (inactive); in [4] it was 0.311 (inactive); in assay [5] it was -0.0177 (inactive); in [11], 0.409 (inactive); in [13], 27 (active). The z-score in assay [14] was 14.9 (active); in [15], -0.762 (inactive); in assay [16], 1.11 (inactive); in assay [17], -0.449; in assay [18], 0.825 (inactive); in [19], 2.1 (inactive). In assay [20], the z-score came out at 2.05.

With `CCOC(=O)C1=CCC(c2cccn2C(=O)OC(C)(C)C)N(S(=O)(=O)c2ccc(C)cc2)C1` (stereo not given), the composite z-score in assay [1] came out at 0.0845; in assay [6], 1.99; in assay [7], 0.18; with Torsin-1A (Homo sapiens) [8] it was 0.0444; with Torsin-1A (Homo sapiens) [9] it was 0.461; in assay [10], 0.157. The compound also registered a composite z-score in assay [12] of 0.245. In addition, the z-score was -4.35 (inactive) in assay [2]; 0.0401 (inactive) in [3]; 0.136 (inactive) in assay [4]; 19.4 (active) in [5]; -0.258 (inactive) in [11]; 7.3 (inactive) in [13]. Moreover, the z-score in [14] was 1.26 (inactive); in assay [15], 0.312 (inactive); in [16] it was 0.486 (inactive); in [17], -0.0414; in [18] it was -0.035 (inactive); in assay [19], 0.754 (inactive). In assay [20], this compound came in with a z-score of 0.499.

As for `COCCOC(=O)N1C(=O)[C@@]2(c3cc(C#CCC(C(=O)OC)C(=O)OC)ccc31)[C@H](C(=O)N1CCc3cc(OC)c(OC)cc3C1)[C@H]1C(=O)O[C@H](c3ccccc3)[C@H](c3ccccc3)N1[C@@H]2c1ccccc1OCCO`, the composite z-score in assay [1] is 0.725; in [6], 0.593; in assay [7], -0.025; in the assay with Torsin-1A (Homo sapiens) [8], 0.897; with Torsin-1A (Homo sapiens) [9], 0.949; in assay [10], 1.73. This compound gave a composite z-score in assay [12] of -0.314. Also, the z-score in assay [2] was -3.46 (inactive); in [3], -0.893 (inactive); in [4], -1.14 (inactive); in assay [5] it was 0.149 (inactive); in assay [11], 1.25 (inactive); in assay [13], 2.96 (inactive). In addition, the z-score in assay [14] was 1.42 (inactive); in assay [15], 0.358 (inactive); in [16], 0.265 (inactive); in assay [17], -0.0797; in assay [18], 1.48 (inactive); in assay [19] it was 1.57 (inactive). The compound further gave a z-score in assay [20] of 0.966.

With `O=C(CS)NCCCCCCNC(=O)[C@H]1C[C@H]2C(=O)NCC(=O)N2[C@H]1c1cccc(OCCO)c1`, the composite z-score in [1] is 0.497; in assay [6] it was -0.127; in assay [7], -0.226; with Torsin-1A (Homo sapiens) [8] it was 0.168; with Torsin-1A (Homo sapiens) [9], 0.442; in [10], 1.54. The same compound displayed a composite z-score in [12] of 0.0797. Further, the z-score was -2.15 (inactive) in [2]; -0.525 (inactive) in assay [3]; 0.0084 (inactive) in assay [4]; -0.963 (inactive) in [5]; 0.838 (inactive) in assay [11]; 2.16 (inactive) in [13]. The z-score in [14] is -0.151 (inactive); in [15], -1.92 (inactive); in assay [16], -1.36 (inactive); in assay [17] it was 0.21; in [18], 2.14 (inactive); in [19], 1.22 (inactive). Moreover, the z-score in assay [20] stood at 0.769.
